Screening data as filed in PubChem BioAssay.
Compounds with a hit are over-represented: about 9.2% of the library has one in this group of screens.
ELG1 repair inh: qHTS screen for small molecules that inhibit ELG1-dependent DNA repair in human embryonic kidney (HEK293T) cells expressing luciferase-tagged ELG1. HEK293T ELG1-luciferase reporter, luminescence, 16 h; DNA damage induced by 5-fluorouridine. Potency, µM (doses to about 46.1 µM), for inactives: at the highest dose activity change, negative = inhibition, most hits filed as inhibitors. 330,000 tested, 2.3% active. AID 504467, 2011; also: % is scaled to controls: 0 for no effect and ±100 for the full control effect; nearly all actives have a fitted effect of over 55% in size
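Luminescence from the luciferase reporter, measured 30 min after ONE-Glo reagent at room temperature, was the read-out. Beforehand, 2,000 cells per well were exposed for 16 hr at 37 °C to 5-fluorouridine together with compound or vehicle.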
SMN2 splice enh: qHTS Assay for Enhancers of SMN2 Splice Variant Expression. 210,000 tested, 2.8% active. Potency, µM (titrated, usually from 46.1 µM), for inactives: at the highest dose activity change, positive = activation, most hits filed as activators. HEK293 SMN2-luciferase splicing reporter, luminescence, 30-36 h; also: % of control where 0% means no effect; nearly all actives have a fitted effect of over 55% in size
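qHTS luciferase splicing reporter: luminescence rises when SMN2 exon 7 is included in transfected HEK293 cells. Compound exposure lasted 30-36 h at 37C, with 4.5 mM final sodium butyrate as control, followed by a ONE-Glo read.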
FLuc modulator: qHTS profiling assay for firefly luciferase inhibitor/activator using purifed enzyme and Km concentrations of substrates (counterscreen for miR-21 project). purified FLuc, Km substrates, luminescence inhibition. 360,000 tested, 6.9% active. Potency, µM (series often up to 57.5 µM), without a hit: at the highest dose activity change, negative = inhibition, hits mostly inhibitors. Luciferin 4-monooxygenase (Photinus pyralis), P08659. AID 588342, 2011;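 also: plate controls were vehicle for no effect and reference inhibitor for full effect; nearly all actives have a fitted effect of over 55% in size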
Target sequence (P08659 whole entry, looked up): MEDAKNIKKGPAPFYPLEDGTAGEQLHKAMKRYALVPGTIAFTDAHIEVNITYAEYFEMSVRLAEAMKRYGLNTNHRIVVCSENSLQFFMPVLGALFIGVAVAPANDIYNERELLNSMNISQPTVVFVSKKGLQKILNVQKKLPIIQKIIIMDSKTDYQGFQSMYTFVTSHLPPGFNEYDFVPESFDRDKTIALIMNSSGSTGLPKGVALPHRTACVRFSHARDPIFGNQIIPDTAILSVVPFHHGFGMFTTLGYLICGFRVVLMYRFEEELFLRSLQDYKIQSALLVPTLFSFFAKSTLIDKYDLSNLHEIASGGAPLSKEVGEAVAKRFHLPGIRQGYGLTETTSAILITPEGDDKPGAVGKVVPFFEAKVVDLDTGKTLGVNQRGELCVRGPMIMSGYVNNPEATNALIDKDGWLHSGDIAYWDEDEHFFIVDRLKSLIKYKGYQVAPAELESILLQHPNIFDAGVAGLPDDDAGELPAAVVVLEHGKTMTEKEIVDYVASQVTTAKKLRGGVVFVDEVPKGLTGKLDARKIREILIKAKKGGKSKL
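Biochemical qHTS of compounds, final roughly 60 µM downward over six points, against 10 nM purified firefly luciferase using Km concentrations of substrates (10 uM D-luciferin, 10 uM ATP) in Tris acetate pH 7.5 buffer; luminescence output.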
ELG1 genotoxic: qHTS screen for small molecules that induce genotoxicity in human embryonic kidney (HEK293T) cells expressing luciferase-tagged ELG1 | HEK293T ELG1-luciferase reporter, luminescence, 16 h | Potency, µM (top dose mostly 46 µM), for the others: at the top dose activity change, positive = activation, actives largely listed as activators | 330,000 tested, 1.3% active; also: % of control where 0% means no effect; nearly all actives have a fitted effect of over 60% in size
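Reporter readout depends on ELG1 protein level, which increases with genetic stress. After 16 hr compound exposure at 37 °C, luciferase activity was quantified using ONE-Glo.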
Rab9 promoter act: qHTS Assay for Rab9 Promoter Activators; Huh7 Rab9 promoter-luciferase reporter, luminescence, 24 h; Potency, µM (top dose mostly 9.22 µM), without a hit: top-dose activation, negative = inhibition, usual class: activators; 320,000 tested, 2.8% active; also: % of control where 0% means no effect; nearly all actives have a fitted effect of over 60% in size
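Huh7 cells stably carrying Rab9 promoter–luciferase reporter, plated 1500 cells/well, compound added after 2 h and incubated 24 h at 37 °C; luciferase luminescence then read after 10 min with detection reagent.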
NPC1 prom act: qHTS Assay for NPC1 Promoter Activators. 320,000 tested, 2.4% active. Potency, µM (series often up to 9.22 µM), for the others: at the highest dose activation, actives largely listed as activators. AID 485313, 2010. Huh7 NPC1 promoter luciferase reporter, 24 h; also: % of control where 0% means no effect; nearly all actives have a fitted effect of over 60% in size
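In 1536-well qHTS, Huh7 cells harboring an NPC1 promoter–luciferase construct received compound for 24 h; activation was quantified by luminescence following luciferase reagent addition.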
Active calls of the source: *; ? = inconclusive; nt = no result given; [ ] = another dose, or the depositor's remark. Calls follow the shape of the dose curve; as a rule, active = well fitted curve in the direction sought with a large enough effect; inconclusive = small, poorly fitted or top-dose-only effect, or another doubt; inactive = no such curve, though single readings can be large; an effect the other way counts as inactive or inconclusive. Potency is read from the fitted curve at half-maximal effect.

SMILES	ELG1 repair inh	SMN2 splice enh	FLuc modulator	ELG1 genotoxic	Rab9 promoter act	NPC1 prom act
COc1cc(NS(=O)(=O)c2ccc(-c3cc(C)no3)cc2)cc(OC)c1	nt	nt	0%	nt	nt	nt
Cc1c(NC(=O)c2ccc(NC(=O)C3CC3)cc2)cccc1C(=O)O	-14%	nt	15µM*	-2%	7%	0%
COc1ccc(N=Cc2cccc(C)c2O)cc1Cl	9%	7%	27µM*	2%	10%	-4%
COc1cccc(-n2c(SCC(=O)Nc3nccs3)nnc2-c2ccoc2C)c1	?	-11%	5%	1%	-3%	-7%
NC(=O)c1ccccc1NC(=O)CN1CCN(Cc2ccc(Cl)cc2Cl)CC1	10µM*	nt	2%	-6%	-6%	-10%
Cc1ccc(O)c(C2=NNC(c3ccc(Cl)cc3)C2)c1 (stereo not given)	18%	nt	27µM*	5%	27%	0%
CSc1ccc(NC(=O)Nc2ccccc2C(N)=O)cc1	?	nt	1.1µM*	?	?	?
Cc1ccc(C(=O)NC(=S)Nc2ccc3c(c2)OCCO3)c(C)c1	?	15%	9.5µM*	?	?	?
Cc1ccc(C(=O)O/N=C(\N)c2ccccn2)c(C)c1	?	nt	0.021µM*	-17%	?	0.032µM*
COc1ccc(CC(=O)N2CC(=O)Nc3ccc(F)cc3C2c2ccccc2)cc1 (stereo not given)	nt	3%	-1%	nt	nt	nt
Oc1ccc(/C=C/c2nc(-c3ccccc3O)n(-c3ccccc3)n2)c(O)c1	nt	-6%	?	nt	nt	nt
O=C(O)/C=C/c1cccnc1	20%	nt	4%	-1%	0%	-2%
Cc1cc(NC(=O)Nc2ccc(F)cc2F)n(C)n1	-7%	-5%	-4%	7%	17%	6%
C=CCn1c(NCc2ccc3c(c2)OCO3)nc2ccccc21	?	-3%	15µM*	30%	24%	14%
O=C1SC(SCc2ccccc2)=N/C1=C\c1ccc(C(=O)O)cc1	3%	nt	24µM*	0%	-3%	-2%
COCCNC(=O)c1cc(-c2cccnc2)nc2ccc(Br)cc12	-3%	9%	?	0%	4%	0%
COc1ccc(/C=C/C(=O)OCC(=O)Nc2ccc(OC)c(S(=O)(=O)N3CCCCC3)c2)cc1	16%	11%	6µM*	0%	-3%	-2%
O=C(NCCc1ccccc1)c1cc(-c2ccc(Br)cc2)on1	nt	-7%	-7%	nt	nt	nt
Fc1ccc(Nc2nc(N3CCOCC3)c3ccccc3n2)cc1	?	-26%	-6%	-8%	-4%	0%
Cc1ccc(CCN2C(Nc3ccccc3)=NC[C@@H]2C)cc1	0%	nt	3%	2%	-1%	-4%
Cc1ccc(S(=O)(=O)N/N=C/c2ccccc2O)cc1[N+](=O)[O-]	8%	-25%	15µM*	11%	-1%	-1%
N/C(=N\OC(=O)c1ccncc1)c1cccc([N+](=O)[O-])c1	?	nt	?	17%	20%	18%
COc1ccc(S(=O)(=O)NCc2ccncc2)cc1NC(=O)c1ccccc1	-23%	nt	0%	-1%	-11%	3%
COc1ccc(NC(=O)CCOc2ccccc2F)cc1S(=O)(=O)N1CCCCC1	23µM*	nt	nt	-6%	nt	nt
CCOc1ccc(-c2nc(-c3ccccc3)no2)cc1OCC	?	-3%	13µM*	?	?	?
SMILES	ELG1 repair inh	SMN2 splice enh	FLuc modulator	ELG1 genotoxic	Rab9 promoter act	NPC1 prom act
CC(NCc1ccc(S(N)(=O)=O)cc1)C(=O)Nc1cc([N+](=O)[O-])ccc1Cl (stereo not given)	-1%	-8%	-2%	-1%	-2%	-6%
Cc1cccc(C(=O)Nc2cccc3cccnc23)c1	?	nt	21µM*	14%	3.2µM*	4µM*
COc1cc(S(=O)(=O)N2CCOCC2)ccc1NC(=O)COC(=O)/C=C/c1cc(OC)c(OC)c(OC)c1	0%	nt	nt	17%	nt	nt
Cc1ccc(C)c(NC(=S)NNC(=O)c2csc3c2CCCC3)c1	-10%	-11%	-3%	-2%	3%	1%
Cc1cccn2c1nc(=S)n2C(=O)c1ccco1	?	?	0.67µM*	?	1.4µM*	?
Nc1ccc2nc(SCC(=O)Nc3ccc(N4CCOCC4)c(Cl)c3)sc2c1	11%	29%	?	?	7%	12%
O=c1oc2ccc(Cl)cc2cc1-c1nc(-c2cccs2)no1	nt	nt	2%	nt	nt	nt
COc1ccc(-c2ccc(SCc3ccccn3)nn2)cc1OC	-2%	8%	?	-8%	-2%	0%
O=C(NC1=NCCS1)c1cc(Cl)ccc1Cl	13%	nt	-8%	-1%	3%	-5%
CCN1C(c2ccccc2)=C(c2ccccc2)S/C1=C/C=C1\SC(=S)N(C)C1=O	10µM*	-55%	?	-6%	-8%	-7%
Cc1cc(C)c(S(=O)(=O)Nc2cccc(-c3cn4ccccc4n3)c2)c(C)c1	nt	nt	9.5µM*	nt	nt	nt
O=C(CCC1CCCCC1)Nc1ccccc1O	?	?	21µM*	10µM*	?	?
Cc1cccc(-c2cc(C(=O)Nc3ccc4c(c3)OCCO4)c3ccccc3n2)c1	?	-9%	6.7µM*	-7%	14%	-1%
COc1cc(C2CC(c3ccccc3)=NN2c2ccccc2)ccc1OCC(=O)O (stereo not given)	7%	nt	15µM*	7%	1%	0%
COc1ccc(C)cc1NC(=O)n1ncc2c(C)cccc21	8%	nt	7.6µM*	3%	28%	25%
COc1ccc(NC(=O)C2CCCN(C(=O)c3cnn(-c4ccc(F)cc4)c3-n3cccc3)C2)cc1 (stereo not given)	nt	nt	-11%	nt	nt	nt
Cc1cc(C(=O)N/N=C/c2sccc2C)no1	?	?	?	11%	9%	6%
Cc1ccc(C(=O)CCC2CCCC2=O)cc1 (stereo not given)	?	?	12µM*	?	?	4µM*
CC(NC(=O)c1ccccc1)(C(=O)O)C(=O)O	nt	-11%[9.22 µM]	nt	nt	nt	nt
Cc1nc2ccccc2c(=O)n1CCCO	-1%	6%	3%	-1%	1%	-2%
CN(C)C=Nc1c(C(=O)c2ccccc2)sc2nccc(N(C)C)c12	?	-14%	-3%	-11%	1%	0%
COc1ccc(C2c3cc(OC)c(OC)cc3CC(=O)N2c2ccc(C)c(F)c2)cc1 (stereo not given)	nt	-2%	-1%	nt	nt	nt
